Shown are actives, neighbours in structure and some others; about 3% of the full set was active somewhere.
PMP22 txn prim – modulates PMP22 transcription in S16 Schwann cells; S16 Pmp22-F2sN Schwann cells, FLuc/NLuc coincidence luminescence, 24 h; Potency, µM (doses to about 57.5 µM), inactives show top-dose activity change, negative = inhibition, usual class: inhibitors; 43,000 compounds, 2% hits; AID 1508649; active means clear falling dose curves in both reporters; inconclusive means both reporters move, but less clearly or upward; inactive means either reporter flat; the % is the NLuc reporter signal
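Schwann cells carrying the coincidence reporter were exposed to library compounds for 24 h at 37C, then lysed and read for FLuc and, after quenching, NLuc luminescence on a CCD imager.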
mTORC1 inh – inhibitors of mTORC1 signaling in Tsc2-/- p53-/- MEF cells; Tsc2-/- p53-/- MEF, phospho-rpS6 immunofluorescence/PI, 24 h; Potency, µM (doses to about 38.3 µM), for inactives: at the highest dose activity change, negative = inhibition, usual class: inhibitors; 44,000 compounds, 0.78% hits;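 further: plate controls were DMSO for no effect and rapamycin for full effect; nearly all actives have a fitted effect of over 50% in size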
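Compounds act on Tsc2-/-, p53-/- fibroblasts carrying an empty vector for 24 h before fixation and dual staining for phospho-S6 and DNA (propidium iodide). Values are percentages of cells above a rapamycin-defined pS6/PI threshold.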
p53null 39C kill – kills p53 null cells at the nonpermissive temperature; Potency, µM (titrated, usually from 46.1 µM), without a hit: at the highest dose activity, negative = cell killing, hits mostly cytotoxic; AID 904; 55,000 compounds, 0.97% hits; H1299 p53-null (neo) cells, 39C, ATPlite viability, 24 h;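 further: 0% = DMSO only and -100% = full killing by 100 µM tamoxifen; nearly all actives have a fitted effect of over 50% in size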
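Temperature-shift cytotoxicity format: compound titrations on p53-null or A138V-expressing H1299 cells held 24 hr at 39C, cell ATP then measured, AC50 from Hill model.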
OvCa metastasis – ovarian cancer metastasis inhibition, 3D TME model; SKOV3ip1-GFP adhesion/invasion on 3D omental model, fluorescence; Potency, µM (highest dose often 45.8 µM), without a hit: top-dose activity change, negative = inhibition, usual class: inhibitors; 46,000 compounds, 0.1% hits; AID 1963576;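 further: plate controls were DMSO wells for no effect and tomatine positive control wells for full effect; nearly all actives have a fitted effect of over 65% in size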
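Adhesion/invasion was scored as fixed GFP-labeled SKOV3ip1 cell counts (488/509 nm), normalized to DMSO and tomatine controls. Cancer cells in serum-free medium, with four compound doses (0.36-46 umol/L), sat 2 hr at RT then 16 hr at 37 C on a 48 hr fibroblast/mesothelial/ECM culture.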
p53null 32C kill – p53 null cell cytotoxicity, permissive temperature; Potency, µM (titrated, usually from 46.1 µM), for inactives: at the top dose activity change, negative = cytotoxicity, actives largely listed as cytotoxic; H1299-neo p53 null cells, ATP luminescence, 24 h, 32C; 55,000 compounds, 0.62% hits;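 further: 0% = DMSO only and -100% = full killing by 100 µM tamoxifen; nearly all actives have a fitted effect of over 55% in size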
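H1299-neo, 600 cells/well; overnight 37C; cpd up to 46 uM, 24 h at 32C; ATPlite luminescence after 20 min RT; normalized to DMSO (0%) and tamoxifen 100 uM (100% kill); Hill-fit AC50.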
S16 viability – S16 Schwann cell cytotoxicity. S16 Pmp22-F2sN Schwann cells (luciferase reporters placed in the Pmp22 gene) viability, CellTiter-Glo, 24 h. Potency, µM (top dose mostly 57.5 µM), inactives show at the highest dose activity change, negative = cytotoxicity, usual class: cytotoxic. 43,000 compounds, 0.48% hits; further: nearly all actives have a fitted effect of over 65% in size
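Seed 500-1,000 S16 Pmp22-F2sN cells per well in phenol-red-free DMEM with 10% heat-inactivated FBS; pin-add 23 nL compound; incubate 24 h at 37C; add CellTiter-Glo, wait 15 min protected from light; read luminescence.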
Numbers without * were called inactive; i = inactive; ? = inconclusive; · = not tested or not shown; [ ] = dose if it differs, or a comment. Unless noted, the call rests on the fitted dose curve; in most records, active means well fitted curve in the direction sought with a large enough effect; inconclusive means small, poorly fitted or top-dose-only effect, or another doubt; inactive means no such curve, though single readings can be large; an effect the other way counts as inactive or inconclusive. Unless noted, on the % scale 0 is the no-effect control and ±100 the full control effect; potency means the concentration at half of the fitted maximal effect.

SMILES | PMP22 txn prim | mTORC1 inh | p53null 39C kill | OvCa metastasis | p53null 32C kill | S16 viability
CCOC(=O)N1CCN([N+]([O-])=NOc2cc(ON=[N+]([O-])N3CCN(C(=O)OCC)CC3)c([N+](=O)[O-])cc2[N+](=O)[O-])CC1 | · | · | · | 21.0% | · | ·
O=C(NNC(=O)c1ccc(CNS(=O)(=O)c2ccc(F)c(Cl)c2)cc1)c1ccccc1 | · | · | · | -1.3% | · | ·
CCOCCCn1c(=N)c(C(=O)NC(C)c2ccccc2)cc2c(=O)n3cc(C)ccc3nc21 (stereo not given) | -22.9% | 13.5% | 19.6% | -0.7% | -3.0% | 4.9%
Brc1ccc(Nc2c3c(nc4nncn24)CCC3)cc1 | ? | 5.85µM* | -12.2% | 0.5% | -7.0% | -25.4%
O=C(COc1ccccc1)N(Cc1cccnc1)c1nc2ccc(F)cc2s1 | -27.3% | 2.2% | 35.5% | -1.3% | -11.8% | -23.6%
CN[C@@H](C)C(=O)N[C@H]1CCCC[C@H]2CC[C@@H](C(=O)N[C@@H](c3ccccc3)c3cn(CCCCc4ccc(CCCCn5cc([C@@H](NC(=O)[C@@H]6CC[C@@H]7CCCC[C@H](NC(=O)[C@H](C)NC)C(=O)N76)c6ccccc6)nn5)cc4)nn3)N2C1=O | · | · | · | 14.3% | · | ·
CCNc1cc(NC2CCC(O)CC2)nc(Nc2ccc3c(ccn3Cc3ccccc3)c2)n1 (stereo not given) | · | · | · | -6.8% | · | ·
CCc1ccc2nc(N3CCC(C(=O)NCCC(C)C)CC3)sc2c1 | ? | 0.0% | 6.31µM* | -4.3% | ? | 0.7%
CCCN(CCC)CCNC(=O)C1CCN(c2nc3ccc(CC)cc3s2)CC1 | ? | 16.5µM* | ? | ? | ? | ?
CCCCN1C(=O)C(O)(c2c(C)[nH]c3ccccc23)c2ccccc21 (stereo not given) | 18.9µM* | ? | -10.1% | -8.4% | 5.3% | ?
COc1ccc2oc(=Nc3ccccc3)c(-c3nc4ccccc4[nH]3)cc2c1 | · | · | · | · | 11.2µM* | ·
COc1cccc(C(=O)CC2(O)C(=O)N(Cc3ccccc3)c3ccccc32)c1 (stereo not given) | ? | 14.7µM* | 3.9% | -19.5% | -2.8% | ?
CC(C)c1ccc(-c2noc(SCC(=O)N3CCCCC3)n2)cc1 | ? | 3.2% | ? | 2.2% | 12.6µM* | -6.4%
COc1cc(Cl)c(NS(=O)(=O)c2ccc3c(c2)CC(C)N3C(=O)C2CCC2)c(OC)c1 (stereo not given) | 11.9µM* | -1.9% | -9.3% | -1.2% | 18.9% | ?
COc1ccc(OC)c(NC(=O)c2noc3c2CCCC3)c1 | -7.6% | 3.5% | -14.6% | 1.5% | -5.8% | -4.1%
CCOc1cc(CNCCSc2nnnn2C)ccc1OCc1ccc(Cl)cc1Cl | ? | ? | 15.8µM* | ? | ? | ?
COc1ccc(N(CC(=O)N2CCN(c3cccc(Cl)c3)CC2)S(=O)(=O)c2c(C)noc2C)cc1 | -24.9% | -11.6% | 10µM* | 32.3% | 1.8% | -26.6%
Cc1cn([C@@H]2O[C@H](CO)[C@@H](O)[C@H]2F)c(=O)[nH]c1=O | · | · | · | 6.1% | · | ·
CCc1ccc(NC(=O)C2CCC(CNS(=O)(=O)c3ccc4c(c3)CC(C)N4C(C)=O)CC2)cc1 (stereo not given) | -24.4% | ? | -9.9% | 4.5% | -0.6% | -3.9%
Cc1ccc(NC(=O)CSc2[nH]c(=O)ncc2C)cc1 | 4.1% | 3.3% | 12.6µM* | -0.3% | 11.2µM* | -2.5%
CS(=O)(=O)N1CCc2c(-c3cnc(N)nc3)nc(N3CCOCC3)nc21 | · | · | · | 8.3% | · | ·
CCCCC(=O)O[C@]1(C(=O)CO)[C@@H](C)C[C@H]2[C@@H]3CCC4=CC(=O)C=C[C@]4(C)[C@@]3(F)[C@@H](O)C[C@@]21C | · | · | · | 4.1% | · | ·
CCc1ccc(OCC(=O)Nc2ccc3oc(-c4ccc(OC)cc4)nc3c2)cc1 | -10.2% | 13.1µM* | -8.8% | -1.7% | -4.6% | 16.7%
Cc1ccc(Cl)cc1N1CCN(CCCNc2ncnc3onc(-c4ccc(F)cc4)c23)CC1 | 17.9µM* | -1.2% | -0.9% | -4.2% | -0.7% | ?
CCn1c(C(=O)NCc2ccc(OC)cc2)cc2sc(Cl)cc21 | 3.8% | -6.1% | 14.2% | -13.6% | ? | 18.7%
SMILES | PMP22 txn prim | mTORC1 inh | p53null 39C kill | OvCa metastasis | p53null 32C kill | S16 viability
Cc1cccc(C=NNc2cc(N3CCOCC3)nc(OCCc3ccccn3)n2)c1 | · | · | · | -31.0% | · | ·
COc1cccc(-c2oc3ccc(C)cc3c(=O)c2O)c1 | ? | ? | 22.4µM* | -4.6% | ? | -26.3%
Cc1cc([C@@H](C)Nc2ccccc2C(=O)O)c2nc(N3CCOCC3)cc(=O)n2c1 | · | · | · | -13.5%[92.2 µM] | · | ·
Nc1nc(-c2nn(Cc3ccccc3F)c3ncccc23)nc(N)c1N1CCOCC1 | · | · | · | -7.9% | · | ·
O=C(CC1(O)C(=O)N(CCc2ccccc2)c2ccc(Br)cc21)c1ccccc1O (stereo not given) | ? | 18.5µM* | ? | -8.4% | 8.9% | ?
COc1ccccc1CNC(=O)CCCn1c(=O)c2cccn2c2ccccc21 | ? | 18.5µM* | -15.6% | 11.9% | 0.1% | -4.4%
Cc1ccc2nc(-c3ccc(O)cc3)c(Nc3ccc(Cl)cc3)n2c1 | -35.4% | -2.2% | ? | -8.0% | 27.9% | -0.6%
c1ccc(-c2oc3ncnc(NC[C@@H]4CCCO4)c3c2-c2ccccc2)cc1 | · | · | · | -0.8% | · | ·
Cc1ccccc1OCCn1c(CCNC(=O)C2CCCCC2)nc2ccccc21 | -3.6% | -0.8% | -22.4% | ? | 0.1% | 0.4%
CCOc1c(Br)cc(C2CC(=O)Nc3cc4c(cc32)OCO4)cc1OC (stereo not given) | ? | 14.7µM* | ? | -8.9% | 44.7% | ?
Cc1c[nH]c(C=C2C(=O)Nc3ccccc32)c1CCC(=O)O | · | · | · | -0.5% | · | ·
O=C1CSC(=O)N1C(CCc1ccncc1)COc1ccc(-c2cccc([N+](=O)[O-])c2)cc1 (stereo not given) | · | · | · | -0.9% | · | ·
COc1ccc2nc(NC(=O)c3nc(S(=O)(=O)Cc4ccccc4F)ncc3Cl)sc2c1 | 4.8µM* | 14.7µM* | -18.2% | 7.08µM* | -28.1% | 3.55µM*
O=C(O)c1ccc2nc(-c3cc4cc(F)ccc4oc3=O)[nH]c2c1 | 9.1% | -0.5% | -5.9% | -1.2% | -16.4% | 5.7%
COc1ccc(-c2c(C)nn3c(C(F)(F)F)cc(-c4ccccc4)nc23)cc1OC | -21.0% | 3.6% | 4.9% | i | -2.9% | 11.3%
CCOC(=O)c1cccc(NS(=O)(=O)c2ccc(-c3cnc(C4CC4)o3)cc2)c1 | 10.6µM* | -18.1% | 1.3% | i | -5.8% | ?
CC(C)Nc1cc(C(F)(F)F)cc2nc(NC(=O)c3cccnc3)nn12 | · | · | · | -0.6% | · | ·

Source: PubChem (National Center for Advancing Translational Sciences (NCATS))
